The results in this text go back to PubChem BioAssay (NCATS).

Molecules are shown by their SMILES. Inconclusive results are not listed. Active and inactive are the calls of the source. Calls follow the shape of the dose curve; as a rule, active = well fitted cell-killing curve with a large enough effect; inconclusive = small, poorly fitted or top-dose-only effect, or effect the other way; inactive = flat fitted curve, though single readings scatter.

For the assay, the system named is SKOV3. Briefly: Primary qHTS to identify gynecologic anti-cancer compounds using libraries of approved drugs and bioactive compounds (AID 1345084). Also: nearly all actives have a fitted effect of over 55% in size. To be noted: Gynecologic cancer cell panel viability, ATPlite luminescence, 48 h; series mostly up to 57.5 µM. In outline: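 Five-point cytotoxicity, 48 h drug exposure at 37 C, 5% CO2, on cells seeded 16 h beforehand. ATP content read by ATPlite luminescence.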
For `CN(C)CCCSc1ccccc1NC(=O)/C=C/c1ccccc1`, the outcome was inactive.

In the case of `N[C@@H](Cc1cc(I)c(Oc2ccc(O)c(I)c2)c(I)c1)C(=O)O`, the outcome was inactive. `O=C(O)CCC(=O)c1ccc(-c2ccccc2)cc1`: the result was inactive. `O=C(O)Cc1cc(I)c(Oc2ccc(O)c(I)c2)c(I)c1`: the outcome was inactive. On to `CC(C)(C)c1ccc(CN2CCN(C(c3ccccc3)c3ccc(Cl)cc3)CC2)cc1` (configuration not stated), for which the result was inactive. With `C[C@]12CC[C@@H]3c4ccc(OC(=O)c5ccccc5)cc4CC[C@H]3[C@@H]1CC[C@@H]2O`, the result was inactive. For `O=C(OCc1ccccc1)c1ccc(O)cc1`, the compound was classed as inactive. The same measure for `C=C1[C@H](CO)[C@@H](O)C[C@@H]1n1cnc2c(=O)[nH]c(N)nc21`: “inactive”.

Consider `CC1CC(OC(=O)C(O)c2ccccc2)CC(C)(C)C1` (configuration not stated), for which the outcome was inactive.

Turning to `CCN(CC)CCOCCOC(=O)C(CC)(CC)c1ccccc1`, the compound was called inactive. Regarding `Nc1ccc(N=Nc2ccccc2)c(N)n1`, the compound was classed as inactive. The same measure for `C=C1CC[C@H](O)CC1=C/C=C1\CCC[C@]2(C)[C@@H]([C@H](C)/C=C/[C@H](C)C(C)C)CC[C@@H]12`: “inactive”.
